“And” between values parts separate entries of the source, which are not always exact repeats. Equal entries are not always repeated. The whole screen tested about 5,500 compounds, of which about 2,000 (36%) were called active. Roughly 18% stayed inconclusive and do not appear here. Rule as the data show it: active = normalized growth mostly below about 0.91 (no sharp cut-off); inconclusive = no clear call, values can overlap the other calls; inactive = mostly above about 0.92. The list shows a part of the results.
Test: chemical genetic growth profiling, strain panel (AID 1159580);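 also: tested at 20 µM; growth read once vehicle control cultures reached saturation at 30 °C; 1 = growth at the plate median or of vehicle wells; lower values mean less growth of the strain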
Details: S. cerevisiae deletion strains, growth OD

Measured: normalized growth

Cc1ccccc1N1C(=O)c2cc(S(N)(=O)=O)c(Cl)cc2NC1C (stereo not drawn)
inactive: locus YAL013W, strain DEP1, hits give low values 0.989 | locus YAL021C, strain ccr4, hits give low values 1 | locus YAL026C, strain drs2, hits give low values 0.983 | locus YAL030W, strain snc1, hits give low values 0.991 | locus YBL061C, strain skt5, hits give low values 0.987 | locus YBR009C, strain hhf1, hits give low values 1 | locus YBR021W, strain FUR4, hits give low values 0.968 | locus YBR023C, strain chs3, hits give low values 0.989 | locus YBR171W, strain sec66, hits give low values 0.963 | locus YBR229C, strain ROT2, hits give low values 0.982 | locus YBR231C, strain swc5, hits give low values 0.987 | locus YBR279W, strain paf1, hits give low values 0.996 | locus YCL011C, strain gbp2, hits give low values 0.997 | locus YCL016C, strain dcc1, hits give low values 1.03 | locus YCL029C, strain bik1, hits give low values 0.979 | locus YCL069W, strain vba3, hits give low values 0.996 | locus YCR088W, strain abp1, hits give low values 0.978 | locus YDL005C, strain med2, hits give low values 0.96 | locus YDL035C, strain GPR1, hits give low values 1.01 | locus YDL040C, strain nat1, hits give low values 0.986 | locus YDL074C, strain BRE1, hits give low values 1.02 | locus YDL101C, strain DUN1, hits give low values 0.985 | locus YDL134C, strain PPH21, hits give low values 0.983 | locus YDL185W, strain tfp1, hits give low values 0.984 | locus YDL192W, strain arf1, hits give low values 0.98 | locus YDR001C, strain nth1, hits give low values 0.957 | locus YDR069C, strain doa4, hits give low values 0.96 | locus YDR101C, strain arx1, hits give low values 0.994 | locus YDR137W, strain rgp1, hits give low values 1 | locus YDR159W, strain sac3, hits give low values 0.973 | locus YDR162C, strain NBP2, hits give low values 0.994 | locus YDR195W, strain ref2 0.944 | locus YDR297W, strain sur2, hits give low values 1 | locus YDR318W, strain mcm21, hits give low values 0.99 | locus YDR334W, strain swr1, hits give low values 0.918 | locus YDR335W, strain msn5, hits give low values 0.973 | locus YDR388W, hits give low values 0.994 | locus YDR392W, strain spt3, hits give low values 1.01 | locus YDR502C, strain sam2, hits give low values 0.983 | locus YEL003W, strain gim4, hits give low values 0.978 | locus YEL037C, strain rad23, hits give low values 0.978 | locus YEL061C, strain CIN8 (second series), hits give low values 0.985 | locus YEL061C, strain CIN8, hits give low values 0.993 | locus YER015W, strain faa2, hits give low values 0.986 | locus YER016W, strain bim1, hits give low values 0.998 | locus YER110C, hits give low values 0.976 | locus YER111C, strain swi4, hits give low values 0.987 | locus YER155C, strain BEM2 (second series), hits give low values 0.99 | locus YER155C, strain BEM2, hits give low values 0.981 | locus YER167W, strain BCK2, hits give low values 0.981 | locus YFR010W, strain ubp6, hits give low values 0.968 | locus YGL078C, strain dbp3, hits give low values 0.981 | locus YGL086W, strain mad1, hits give low values 1.01 | locus YGL167C, strain pmr1, hits give low values 0.996 | locus YGL173C, strain kem1, hits give low values 1.01 | locus YGL227W, strain vid30, hits give low values 0.972 | locus YGL240W, strain doc1, hits give low values 0.995 | locus YGL248W, strain PDE1, hits give low values 1 | locus YGL253W, strain hxk2, hits give low values 0.972 | locus YGR135W, strain pre9, hits give low values 0.986 | locus YGR229C, strain SMI1, hits give low values 0.982 | locus YGR252W, strain gcn5, hits give low values 0.991 | locus YHR013C, strain ard1, hits give low values 1.02 | locus YHR027C, strain rpn1, hits give low values 0.991 | locus YHR030C, strain SLT2, hits give low values 0.987 and 0.961 | locus YHR079C, strain IRE1 (second series), hits give low values 0.997 | locus YHR079C, strain IRE1, hits give low values 0.966 | locus YHR094C, strain hxt1, hits give low values 0.99 | locus YHR129C, strain ARP1, hits give low values 0.988 | locus YHR142W, strain chs7, hits give low values 0.969 | locus YHR200W, strain rpn10, hits give low values 0.982 | locus YIL066C, strain RNR3, hits give low values 1.01 | locus YIL073C, strain SPO22, hits give low values 1.03 | locus YIL125W, strain kgd1, hits give low values 0.991 | locus YIR030C, strain dcg1, hits give low values 0.987 | locus YJL092W, strain hpr5, hits give low values 0.992 | locus YJL095W, strain BCK1 (second series), hits give low values 0.956 | locus YJL095W, strain BCK1, hits give low values 1.03 and 0.975 | locus YJL115W, strain asf1, hits give low values 0.965 | locus YJL129C, strain trk1, hits give low values 0.941 | locus YJL134W, strain LCB3, hits give low values 0.986 | locus YJL154C, strain vps35, hits give low values 0.961 | locus YJL164C, strain tpk1, hits give low values 1.03 | locus YJL166W, strain qcr8, hits give low values 0.978 | locus YJL168C, strain set2, hits give low values 0.992 | locus YJL187C, strain SWE1 (second series), hits give low values 1 | locus YJR043C, strain POL32, hits give low values 0.994 | locus YJR066W, strain TOR1, hits give low values 0.923

Source: PubChem BioAssay AID1159580 (chemical genetic matrix, 2015)
